Common to all, as to assay: log2 ratio of Biotin-Ahx-Ub-VS probe labelling (fragment/DMSO); higher = less target engagement (more negative = stronger competition), active = hit call of the paper (q ≤ 0.05, log2 ratio ≤ -1)
Conditions in all cases: compound concentration: 200 uM; treatment time: 3 h

One assay concerns the target T1, OTUD6B (UniProt Q8N6M0).
T1 sequence (whole entry): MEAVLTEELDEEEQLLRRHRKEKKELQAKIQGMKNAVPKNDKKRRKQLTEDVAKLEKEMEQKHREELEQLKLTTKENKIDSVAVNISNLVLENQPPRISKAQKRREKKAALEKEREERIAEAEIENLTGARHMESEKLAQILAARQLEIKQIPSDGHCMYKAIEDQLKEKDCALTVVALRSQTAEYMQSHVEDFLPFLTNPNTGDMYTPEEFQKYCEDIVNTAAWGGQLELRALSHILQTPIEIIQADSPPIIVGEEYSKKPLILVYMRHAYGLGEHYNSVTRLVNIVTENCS
The method, boiled down:
(§1)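 The table lists average log2 ratios of fragment over vehicle, from an unpaired t-test on global-median-normalised Spectronaut label-free quantities. Proteins with ≥2 unique peptides were used. Samples were HEK293T lysate (495 µg) treated in triplicate with fragment at 200 µM or vehicle for 3 h, then with Biotin-Ahx-Ub-VS (0.5 µM final) for 1 h, with labelled DUBs NeutrAvidin-enriched and run by diaPASEF LC-MS/MS.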

A further assay has as its target T2, OTUD7B (UniProt Q6GQQ9).
T2 sequence (whole entry): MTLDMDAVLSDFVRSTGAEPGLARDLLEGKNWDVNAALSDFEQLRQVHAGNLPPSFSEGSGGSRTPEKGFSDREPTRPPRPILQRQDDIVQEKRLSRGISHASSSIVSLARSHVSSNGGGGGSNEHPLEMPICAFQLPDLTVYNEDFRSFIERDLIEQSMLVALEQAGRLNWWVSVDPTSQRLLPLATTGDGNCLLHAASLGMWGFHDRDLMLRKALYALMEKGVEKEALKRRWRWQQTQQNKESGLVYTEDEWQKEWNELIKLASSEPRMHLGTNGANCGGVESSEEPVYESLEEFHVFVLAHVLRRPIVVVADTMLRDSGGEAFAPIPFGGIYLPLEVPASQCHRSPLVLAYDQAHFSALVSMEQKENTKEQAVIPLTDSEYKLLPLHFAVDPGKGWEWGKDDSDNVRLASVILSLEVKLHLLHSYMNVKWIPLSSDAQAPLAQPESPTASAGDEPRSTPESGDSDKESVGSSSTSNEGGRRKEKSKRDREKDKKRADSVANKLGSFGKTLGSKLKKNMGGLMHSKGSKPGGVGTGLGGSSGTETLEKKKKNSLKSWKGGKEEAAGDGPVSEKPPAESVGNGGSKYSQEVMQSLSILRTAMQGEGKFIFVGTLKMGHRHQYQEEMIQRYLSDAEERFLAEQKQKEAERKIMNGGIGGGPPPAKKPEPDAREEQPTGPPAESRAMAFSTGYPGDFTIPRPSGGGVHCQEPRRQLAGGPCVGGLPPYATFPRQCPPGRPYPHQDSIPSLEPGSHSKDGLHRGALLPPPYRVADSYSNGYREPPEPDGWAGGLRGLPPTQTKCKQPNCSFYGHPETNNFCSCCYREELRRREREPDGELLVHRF
The method, boiled down: as §1

In a further assay the target is PRPF8 (UniProt Q6P2Q9). In a few lines: as §1
In another assay the target is T3, PSMD7 (UniProt P51665).
T3 sequence (whole entry): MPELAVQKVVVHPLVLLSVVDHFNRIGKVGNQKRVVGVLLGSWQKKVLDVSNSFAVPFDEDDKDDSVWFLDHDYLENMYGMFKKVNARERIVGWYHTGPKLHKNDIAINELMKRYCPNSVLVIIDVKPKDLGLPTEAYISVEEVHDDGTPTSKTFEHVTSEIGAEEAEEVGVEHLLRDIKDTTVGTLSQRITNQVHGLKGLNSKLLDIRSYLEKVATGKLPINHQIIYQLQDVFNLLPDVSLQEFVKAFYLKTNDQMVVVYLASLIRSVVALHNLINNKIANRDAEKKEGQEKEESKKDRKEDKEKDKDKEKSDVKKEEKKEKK
The method, boiled down: as §1

The target in another assay is UCHL1 (UniProt P09936). In a few lines:
as §1

For another assay, the target named is T4, UCHL3 (UniProt P15374).
T4 sequence (whole entry): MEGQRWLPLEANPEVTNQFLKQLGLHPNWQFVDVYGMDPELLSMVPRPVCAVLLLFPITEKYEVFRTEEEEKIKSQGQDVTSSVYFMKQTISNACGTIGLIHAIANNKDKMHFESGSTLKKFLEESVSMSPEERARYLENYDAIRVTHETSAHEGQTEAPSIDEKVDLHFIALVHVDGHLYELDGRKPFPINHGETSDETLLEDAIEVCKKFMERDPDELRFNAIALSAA
In a few lines: as §1

The next assay deals with T5, UCHL5 (UniProt Q9Y5K5).
T5 sequence (whole entry): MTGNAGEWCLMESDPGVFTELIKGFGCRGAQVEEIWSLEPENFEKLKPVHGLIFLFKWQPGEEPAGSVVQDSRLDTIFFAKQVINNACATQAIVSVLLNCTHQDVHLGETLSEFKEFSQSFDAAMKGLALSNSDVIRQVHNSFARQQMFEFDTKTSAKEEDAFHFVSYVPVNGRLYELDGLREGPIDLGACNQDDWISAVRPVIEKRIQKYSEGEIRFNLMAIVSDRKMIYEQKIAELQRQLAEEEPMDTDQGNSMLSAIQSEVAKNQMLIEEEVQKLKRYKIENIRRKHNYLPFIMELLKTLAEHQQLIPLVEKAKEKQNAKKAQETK
In a few lines:
as §1

In a further assay the target is USP10 (UniProt Q14694). The method, boiled down: as §1
A further assay has as its target T6, USP15 (UniProt Q9Y4E8).
T6 sequence (whole entry): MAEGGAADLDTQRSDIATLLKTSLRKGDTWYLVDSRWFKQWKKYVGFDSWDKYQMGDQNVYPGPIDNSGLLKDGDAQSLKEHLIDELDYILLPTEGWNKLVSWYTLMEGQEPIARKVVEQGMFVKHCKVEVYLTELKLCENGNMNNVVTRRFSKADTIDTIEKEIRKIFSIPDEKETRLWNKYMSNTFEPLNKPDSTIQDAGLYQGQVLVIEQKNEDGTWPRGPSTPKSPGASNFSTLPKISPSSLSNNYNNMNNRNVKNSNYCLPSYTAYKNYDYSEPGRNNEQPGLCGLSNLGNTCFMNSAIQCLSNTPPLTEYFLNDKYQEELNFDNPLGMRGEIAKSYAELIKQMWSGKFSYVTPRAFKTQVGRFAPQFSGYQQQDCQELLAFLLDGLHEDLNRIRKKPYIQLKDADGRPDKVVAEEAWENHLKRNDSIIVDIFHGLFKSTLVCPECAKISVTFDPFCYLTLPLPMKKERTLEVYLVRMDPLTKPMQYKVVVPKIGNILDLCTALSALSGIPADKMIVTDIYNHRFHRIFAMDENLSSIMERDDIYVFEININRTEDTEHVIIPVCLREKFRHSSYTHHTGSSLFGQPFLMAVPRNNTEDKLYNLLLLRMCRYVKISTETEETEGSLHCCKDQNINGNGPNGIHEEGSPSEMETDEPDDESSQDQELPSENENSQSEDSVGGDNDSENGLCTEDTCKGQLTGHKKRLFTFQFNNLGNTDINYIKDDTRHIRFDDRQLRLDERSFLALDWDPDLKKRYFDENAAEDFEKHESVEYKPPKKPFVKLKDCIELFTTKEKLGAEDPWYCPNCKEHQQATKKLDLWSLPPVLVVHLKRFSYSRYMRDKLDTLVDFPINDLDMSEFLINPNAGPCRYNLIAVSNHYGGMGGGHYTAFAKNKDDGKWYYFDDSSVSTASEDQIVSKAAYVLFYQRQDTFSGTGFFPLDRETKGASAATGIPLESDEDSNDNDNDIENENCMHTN
In a few lines: as §1

The target of another assay is USP16 (UniProt Q9Y5T5). The method, boiled down:
as §1

Values without a mark were called inactive.

Chain of USP16 (Q9Y5T5 whole entry, looked up): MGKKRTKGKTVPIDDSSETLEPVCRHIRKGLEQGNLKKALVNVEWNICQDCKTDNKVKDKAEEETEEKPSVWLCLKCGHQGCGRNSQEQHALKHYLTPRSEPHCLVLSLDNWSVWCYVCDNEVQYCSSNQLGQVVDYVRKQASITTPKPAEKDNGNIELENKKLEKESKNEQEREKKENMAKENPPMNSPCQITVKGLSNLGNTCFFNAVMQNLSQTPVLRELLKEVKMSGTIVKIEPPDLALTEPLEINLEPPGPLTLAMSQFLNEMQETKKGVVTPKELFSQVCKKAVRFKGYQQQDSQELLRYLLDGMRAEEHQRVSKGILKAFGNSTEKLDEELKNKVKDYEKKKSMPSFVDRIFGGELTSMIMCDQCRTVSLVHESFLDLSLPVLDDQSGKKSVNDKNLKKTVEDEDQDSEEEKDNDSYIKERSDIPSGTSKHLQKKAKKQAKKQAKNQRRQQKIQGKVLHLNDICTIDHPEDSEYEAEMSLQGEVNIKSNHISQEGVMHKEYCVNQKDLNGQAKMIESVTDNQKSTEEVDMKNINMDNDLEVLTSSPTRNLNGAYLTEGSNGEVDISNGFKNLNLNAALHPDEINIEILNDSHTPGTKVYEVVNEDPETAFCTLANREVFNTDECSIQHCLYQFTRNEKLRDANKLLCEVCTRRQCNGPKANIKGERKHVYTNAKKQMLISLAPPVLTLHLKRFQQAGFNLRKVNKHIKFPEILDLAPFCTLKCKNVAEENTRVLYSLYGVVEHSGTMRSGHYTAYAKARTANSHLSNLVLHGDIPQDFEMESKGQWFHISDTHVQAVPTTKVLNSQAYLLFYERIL
Chain of USP10 (Q14694 whole entry): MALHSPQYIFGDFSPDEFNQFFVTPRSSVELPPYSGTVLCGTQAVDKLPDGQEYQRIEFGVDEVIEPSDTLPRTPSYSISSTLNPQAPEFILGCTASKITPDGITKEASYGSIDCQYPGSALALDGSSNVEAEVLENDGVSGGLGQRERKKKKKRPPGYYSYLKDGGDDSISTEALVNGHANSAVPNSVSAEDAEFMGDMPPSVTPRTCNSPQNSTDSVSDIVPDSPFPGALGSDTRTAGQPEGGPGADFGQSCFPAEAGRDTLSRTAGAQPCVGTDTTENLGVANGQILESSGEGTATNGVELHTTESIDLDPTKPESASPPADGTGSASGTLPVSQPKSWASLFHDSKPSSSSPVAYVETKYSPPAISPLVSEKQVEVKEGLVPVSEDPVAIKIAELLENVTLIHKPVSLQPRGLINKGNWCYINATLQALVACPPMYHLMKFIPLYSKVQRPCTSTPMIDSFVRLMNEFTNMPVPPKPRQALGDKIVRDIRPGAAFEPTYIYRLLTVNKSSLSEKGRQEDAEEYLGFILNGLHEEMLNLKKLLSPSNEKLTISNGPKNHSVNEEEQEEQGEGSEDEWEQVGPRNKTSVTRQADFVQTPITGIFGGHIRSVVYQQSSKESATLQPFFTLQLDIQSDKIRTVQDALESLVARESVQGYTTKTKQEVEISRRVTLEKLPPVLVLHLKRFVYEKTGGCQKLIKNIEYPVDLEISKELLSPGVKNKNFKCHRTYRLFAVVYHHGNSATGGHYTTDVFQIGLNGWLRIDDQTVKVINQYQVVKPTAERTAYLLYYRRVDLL
Chain of UCHL1 (P09936 whole entry, looked up): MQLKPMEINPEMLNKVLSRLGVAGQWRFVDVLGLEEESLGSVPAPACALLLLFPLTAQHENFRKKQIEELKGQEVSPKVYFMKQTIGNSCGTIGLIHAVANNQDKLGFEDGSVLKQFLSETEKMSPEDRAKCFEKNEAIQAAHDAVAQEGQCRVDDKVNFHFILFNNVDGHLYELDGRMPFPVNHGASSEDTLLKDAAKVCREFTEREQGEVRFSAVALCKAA

Take `CCc1c[nH]c(CNC(=O)CCl)n1.Cl`: the “log2 ratio of Biotin-Ahx-Ub-VS probe labelling” value with OTUD6B was -0.246; with OTUD7B, -0.369; in the assay with PRPF8 it was 0.073; in the assay with PSMD7, -0.469; with UCHL1, -1.33 (active); in the assay with UCHL3, 0.0893. Besides, the “log2 ratio of Biotin-Ahx-Ub-VS probe labelling” value was -0.335 in the assay with UCHL5, -0.218 with USP10, -0.538 with USP15 and -0.0099 with USP16.
